# Bioassay records from PubChem.
# The list is not random: actives were taken first. Their share in the collection is about 1.6%.
# PrP 5UTR inh: inhibition of PrP 5' UTR reporter expression | cell-based PrP 5' UTR mRNA reporter, plate reader | inhibition, % (test concentration not listed) | hit rate 0.35% among 340,000; in the data active means inhibition above about 52%; further: 0 = median of the neutral control wells
# PfHsp40 rescue: compounds rescuing yeast from Plasmodium falciparum HSP40 toxicity. S. cerevisiae expressing PfHsp40, growth rescue, ATP luminescence. growth rescue, % at 12.5 µM. hit rate 0.68% among 340,000. AID 504582; in the data active means growth rescue above about 28%, passing the limit was not always enough;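 further: yeast W303a lacking pdr1 and pdr3 grown in galactose medium; growth measured after three days at 30 °C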
# PrPC surface inh: reduces human prion protein on the cell surface. P04156. cell surface PrPC, TR-FRET read-out. inhibition, % at 13.8 µM. hit rate 0.43% among 370,000. AID 720596; in the data active means inhibition above about 24%; further: 0% = median of the test wells and 100% = reference compound wells
# SSB-PriA inh: inhibitors of Klebsiella pneumoniae PriA binding to SSB C-terminal tail; inhibition, % at 33 µM; AlphaScreen SSBct-PriA binding, biotinylated peptide; hit rate 0.6% among 430,000; in the data active means inhibition mostly above about 37%, no sharp cut-off; inactive means mostly below about 20%;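 further: plate controls were negative control peptide for no effect and reference peptide for full effect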
# 3CLpro inhibitor: SARS-CoV 3CLpro protease inhibition; recombinant SARS-CoV 3CLpro, quenched FRET peptide cleavage; inhibition, % at 6 µM; hit rate 0.14% among 290,000; in the data active means inhibition above about 12%
# Vc quorum ag: induces V. cholerae light production without autoinducers | activation, % at 18.7 µM | V. cholerae BH1578 lux reporter, luminescence, 6 h | AID 588436 | hit rate 0.16% among 350,000; in the data active means activation mostly above about 9.7%, no sharp cut-off
# * = called active by the depositor; i = inactive; . = no result given; ! = repeats disagree.
SMILES,PrP 5UTR inh,PfHsp40 rescue,PrPC surface inh,SSB-PriA inh,3CLpro inhibitor,Vc quorum ag
Cc1nnsc1C(=O)NCC[C@H](O)C1CCOCC1,.,.,.,-6,.,.
Cc1ccc(S(=O)(=O)NCC2CCN(C(C)C)CC2)cc1,.,.,.,-16,.,.
O=c1oc2ccccc2c(N2CCCCC2)c1CN1CCCCC1,-36,2,0,-11,3,25*
Cc1ccc(S(=O)(=O)c2c(NS(=O)(=O)c3ccccc3)n(CCc3ccccc3)c3nc4ccccc4nc23)cc1,.,.,.,67*,.,.
COc1cc(SC#N)ccc1N=Cc1c(C)[nH]n(-c2cccc3ccccc23)c1=O,.,.,.,4,3,.
COc1cnc(-c2ccccn2)nc1Sc1ccc(F)cc1,-15,37*,7,11,3,-1
c1ccc(C(c2c[nH]c3ccccc23)c2c[nH]c3ccccc23)nc1,-28,0,-15,32,1,i
C=C1CCC(O)C2(C)CCC3C(C)C(=O)OC3C12O (stereo unspecified),-15,-1,3,-9,1,i
C=CCn1c(SCC(=O)Nc2nc(-c3ccccc3)ns2)nc2scc(-c3ccc(F)cc3)c2c1=O,.,.,.,1,.,.
O=C(NN=C1CCCC1)c1[nH]c2ccc(Br)cc2c1-c1ccccc1,.,.,6,3,8,.
O=[N+]([O-])c1ccc(-c2cn3c(n2)SCC3)cc1,.,.,-43,5,.,-1
CCCN1CCCc2cc(CCNS(=O)(=O)c3ccc4c(c3)OCCO4)ccc21,.,.,.,67*,.,.
CC1CCc2c(sc3c2C(=O)NC(c2ccccn2)N3)C1 (stereo unspecified),.,.,.,67*,.,.
COc1cc2c(cc1OC)CN(C(=O)c1ccc([N+](=O)[O-])o1)CC2,9,63*,-22,-2,-2,0
O=[N+]([O-])c1ccccc1-c1cc(-c2ccccc2O)n[nH]1,-59,49*,-15,10,2,-1
CC(C)N1CCN(c2ccc(OC[C@H]3CO[C@](Cn4cncn4)(c4ccc(Cl)cc4Cl)O3)cc2)CC1,53,222*,-20,10,.,1
O=C(Nc1nc(-c2ccccn2)cs1)c1cc(Cl)ccc1[N+](=O)[O-],26,0,16,64*,2,0
O=C(Nc1ccc(Nc2ccccc2)cc1)C(=O)c1c[nH]c2ccccc12,.,.,.,48*,.,.
CCc1nnc(NC(=O)CSc2nc3c(c(=O)n2-c2ccccc2)SC(C)C3)s1 (stereo unspecified),.,.,.,6,.,.
CN1/C(=C\C(=O)c2cccs2)C(C)(C)c2ccccc21,-33,153*,2,-98,3,0
CCNc1ccc(Br)cc(C(=O)/C=C/c2ccc(Cl)cc2)c1=O,-24,1,.,-7,3,0
Cc1c(CNS(=O)(=O)c2ccccc2F)sc2nc(-c3ccc(F)cc3)cn12,.,.,.,36*,.,.
Cc1ccc(Cc2c(-c3ccco3)nc3ccc(C)cn23)cc1,.,.,8,.,.,.
CC(C)C(=O)Nc1ccc(S(=O)(=O)NCCc2ccc3c(c2)CCCN3C)cc1,.,.,.,-8,.,.
Cc1cc(C=O)c(C)n1-c1ccc(NC2CCCC2)c([N+](=O)[O-])c1,-7,0,3,68*,.,-1
SMILES,PrP 5UTR inh,PfHsp40 rescue,PrPC surface inh,SSB-PriA inh,3CLpro inhibitor,Vc quorum ag
C=CCOc1ccc(/C=N/NC(=O)CC#N)cc1OC,.,.,.,i,.,.
CCCOc1ccc(C(=O)NNC(=S)NC(=O)c2ccco2)cc1,-26,108*,7,2,-2,-1
O=C(NCc1ccc(OC(F)(F)F)cc1)c1cc(-c2ccccc2)nn1CC1CC(c2cccnc2)=NO1 (stereo unspecified),-3,65*,4,0,.,i
O=C(O)[C@@H]1CCCC[C@@H]1C(=O)N1CCc2ccccc2C1CN1C(=O)c2ccccc2C1=O (stereo partly specified),-21,-1,-6,55*,5,i
CCc1ccc2nc(N(CCCN(C)C)C(=O)c3ccc(C(=O)c4ccccc4)cc3)sc2c1,-5,-2,-20,47*!,-1,i
COc1ccc(Cl)cc1C(=O)Nc1ccn2nccc2c1,.,.,.,-11,.,.
O=C(O)c1cccc2c1Cc1cc([N+](=O)[O-])ccc1-2,-20,118*,-16,5,.,i
O=C1C(Nc2ccc(O)cc2)=CC(=NS(=O)(=O)c2cccs2)c2ccccc21,.,.,.,76*,.,.
COCCn1c(SCC(=O)Nc2cccc(F)c2)nc2c([nH]c3ccccc32)c1=O,0,1,-3,-4,3,i
S=C(Nc1ccc2nsnc2c1)NC1CCCCC1,-6,0,-37,-70,-4,0
Cc1onc(-c2ccccc2Cl)c1C(=O)N1CCc2nc(NC(=O)c3ccco3)sc2C1,.,.,.,-7,.,.
O=C(Nc1ccc(Br)cc1)N1C[C@H]2C[C@H](C1)c1cccc(=O)n1C2,.,.,.,-9,.,.
CCCN1CCCc2cc(CCNS(=O)(=O)CCc3ccccc3)ccc21,.,.,.,71*,.,.
O=C(NCCC(=O)N1CCN(c2ccccc2O)CC1)c1ccc(Br)cc1,6,301*,7,-4,.,i
C[C@H]1COC(=O)[C@@H](Cc2ccc(F)cc2)C/C=C\C[C@@H](CC(=O)NCCO)C(=O)N1,-21,-1,0,-4,.,i
